± gives the standard deviation of the averaged measurements. Whole data set: some 25,000 sequences, median “ln(normalized median fluorescence intensity)” near 7.9, cut for the highest 2% near 11. This excerpt belongs to a sample that is enriched for the highest values.
These sequences were tested on PfAP2-I AP2 domain 3 (GST-tagged) (assay: gcPBM binding intensity (ln(normalized median fluorescence intensity)); higher = stronger DNA binding).
Outline: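 Probes on an Agilent 4 × 180k array were primer-extended, double-stranded and 36 bp long, taken from intergenic genomic regions, with negative controls added. GST-tagged P. falciparum DNA-binding domains from E. coli, about 25 μg on average, were applied to the array for 1 h in 1× PBS containing 1% milk, 0.2 mg/ml BSA, 0.5% salmon testes DNA and 0.03% Triton X-100. Binding intensity, obtained after Alexa488 anti-GST antibody detection and a 488 nm scan, is the highest Masliner-normalised natural-log median intensity across replicate spots of either probe orientation.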

Sequence | gcPBM binding intensity (ln)
ATATTATTATAAACTTCACACATTTTATGGGTTTTT [CACACA_site4631] | 7.49 ± 0.61
TATATATATATAATAGTGCATAAATAAATATATAAA | 11.2 ± 0.45
TATAAATTTATACCAGTGCATTTTGAAATATATATA | 9.47 ± 0.057
AAAAAATATTATATATGTACATAATATTTTTTTTTT [XGTACX_site5909] | 7.47 ± 0.39
TTTTTTTTTAAGCAAAGGAAATCAAAATAAAAATAT [CACACA_negctrl_site719] | 7.92 ± 0.56
TTTAAATTTTAATATGCACACAAAATGTTATATTAA [CACACA_site8015] | 9.06 ± 0.13
AATTATATAAGCCACGCATGTGTGCATAAAAATACA [TGCATGCA_site114] | 11.1 ± 0.34
TATATTTATAAATGAACACACACGCAATTTGAATCG [CACACA_site3370] | 7.89 ± 0.49
TTTTTTTCATAATATACACACAAAAAAAAAAAAAAA [CACACA_site3224] | 8.12 ± 0.68
TTTTTTTGTTGTTGTTGTACGATATTTTCCTTATCA [XGTACX_site2375] | 7.93 ± 0.54
CATATATATCGTAATGCACACATGTAATTTCATAAT [CACACA_site811] | 11 ± 0.92
TGTGCCCAAAATTATGCACACACCTAAAATTAATTT [CACACA_site2914] | 10.3 ± 0.4
TTATATTTAGTATATGCACACTTTATGTTTGTTATT [CACACA_site5163] | 9.29 ± 0.21
AAAAAAAATATACATACATGCATACATAAGTTTCTA [TGCATGCA_site998] | 7.55 ± 0.73
CTGTACACTTAAACGGTGCAAAAAGAAAAAAAAGAA | 11 ± 0.38
GATAAAATGAGACCAGTGCATTATTAGTTGTACACC | 11.3 ± 0.53
TATATATGCATATACATACACACATAACACATACGT [CACACA_site3833] | 8.24 ± 0.39
AATGAATATAGTACTGAATGTAATTTAAGGTTTTCC [CACACA_negctrl_site1548] | 7.53 ± 0.68
TATGTTTGTGTATATATTTATTTTTATGTAATTATA [GTGCAC_negctrl_site219] | 7.75 ± 0.45
AAAAATAAAATATATACATGCATATACATATTATAT [TGCATGCA_site668] | 7.87 ± 0.45
ATTTATATAAAGAATGTACACACAGAAATGCACCCA [CACACA_site8715] | 11 ± 0.83
TTTTTAATATATTAGGTGCACAATAATACACTTTAT | 11.51 ± 0.064
TAAATTATATTATGCACACTTAAAAATATATTTAAC [CACACA_site3512] | 10.4 ± 0.49
CATAATTTAAAAAAGGTGCAAAATGGATAATATATA [GTGCAC_site9657] | 11.1 ± 0.57
TAATTAGATTATTTTTGTACATATTATTATAGGTTA [XGTACX_site2077] | 7.59 ± 0.26

Sequence | gcPBM binding intensity (ln)
ATACAGTTGCATATGGTGCACGAATAATACACCTAT | 11 ± 0.25
TTGTATTAAAATCAAGTGCATATAATTTAAGTTCAT [GTGCAC_site9495] | 9.54 ± 0.042
TTTTATTAAAACCACGCATGCAGAGGAAACGGTGAG [TGCATGCA_site1029] | 8.45 ± 0.64
AGATATTTATTGAGTGCATGTTATAAAGGGAAAAAA [TGCATGCA_site88] | 9.04 ± 0.17
ATATATTATAGAGGTGTGCACTACATACATTATAAT [GTGCAC_site9991] | 10.9 ± 0.4
TTACTTAATAGACACACACACAAAAAAAAAAAAAAA [CACACA_site6572] | 8.12 ± 0.49
TGAAATTTTATTAATGTGCACATATATTTATTGTTC | 9.77 ± 0.26
AAATACTGATTTGGTTGTACATGTGCACTATATAAC [XGTACX_site3795] | 11.3 ± 0.56
GTGAAATATGCAAACACACACGAGAAAAATGTATAT [CACACA_site7488] | 8.19 ± 0.91
AATAATACATCCTTAGTGCAGAAATAAAAATTAAGC [GTGCAC_site9955] | 9.76 ± 0.24
TATGAAGTACACAATACACACTAATTATATATAAAT [CACACA_site5444] | 7.88 ± 0.28
ATAAAGAATATAAATACACACTTAAATATAGATTAT [CACACA_site7804] | 7.6 ± 0.45
AAATTTATATAATATTGTACATTAAAAATTATATAT [XGTACX_site8009] | 7.73 ± 0.3
TTAATATAGGGAAAAAAAAGAAAATCGAAAATGTGT [CACACA_negctrl_site834] | 8 ± 0.75
TATATATCAATATGCACACACAAGAAGTAATTATAA [CACACA_site7487] | 8.96 ± 0.22
TAATATAATCTGAGTGCACACAAATAAATAAACATA [CACACA_site8032] | 10.5 ± 0.14
TATATATATTTTTGTGTGCACTATAATATGAAAATA | 11.4 ± 0.45
GCTTATATTAATAAGGTGCTTTTTATTTCGTGTGTA [GTGCAC_site9649] | 9.06 ± 0.15
TTTTTATAGAATTTAACACACATTTCATATAAAAAA [CACACA_site7453] | 7.86 ± 0.47
ATTTATATATATGTATGTACGTATGTGTGTATATGT [XGTACX_site7587] | 8.55 ± 0.27
ATATATATATAATAAGTGCAAAAAAAAGAAAAAAAT | 10.18 ± 0.035
ATGTGAAAATAAGACACACTCAAAAGGTTTATATTA [CACACA_site4595] | 7.67 ± 0.43
CATGAATATTTTAATGTGCACATTTATCATTATATG | 9.5 ± 0.21
TGGTTATTTATCTTTATTATAAATATTTACAAATAA [CACACA_negctrl_site1773] | 7.61 ± 0.38
